This experiment concerns MDA-MB-468 breast. The experiment can be described thus: NCI-60 one-dose screen, 48 h (100 = growth as untreated, 0 = no growth, -100 = all killed).

Where “and” joins values, the source holds several entries; their conditions need not be identical. Equal values may be shown once. The panel holds about 83,000 compounds, 20% with a hit somewhere; the sample as a whole holds those more often.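 Treatment: one concentration, 48 hours, 96-well format. Scoring: percent growth, with anything below 10 considered active.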 Values without a mark were called inactive. Calls of active or inactive are those of the source.

As to `COc1ccc2c(O)c(/C=C3\N=Nc4ncccc43)oc2c1C[C@H]1CCNC[C@H]1F`, the growth (10 µM unless noted) is -39% (active).

As to `CC(=O)/C=C/c1ccc(N(CCO)Cc2ccc(C(C)(C)C)cc2)cc1`, the growth was 73.8% (10 µM) and -71% (active) (100 µM).

On to `O=C1Nc2ccccc2/C1=C/c1c[nH]c2ccccc12`, for which, where the note is “10 µM unless noted”, the growth was 44.4%.

As to `O=c1[nH]cc(F)c(=O)[nH]1`, the growth (10 µM) was 64.4% and the growth (50 µM) is 58.6%.

As for `COc1ccc(C(=O)/C=C/c2ccc(OCc3ccc(Cl)cc3)cc2)cc1OC`, the growth by setting is: (10 µM) 83.3%; (100 µM) 27.8%.

Consider `CC(=O)/C=C/c1ccc(OCc2ccc(Cl)cc2)cc1`, for which the growth (10 µM) was 109% and the growth (100 µM) is 1.46% (active).

In the case of `COc1ccc(C(=O)/C=C/c2ccc(OCc3cccc(C(F)(F)F)c3)c(OC)c2)cc1OC`, the growth (10 µM) is 68.9% and the growth (100 µM) is -2.26% (active).

As for `COc1cccc2c1C(=O)c1c(O)c3c(c(O)c1C2=O)C[C@@](O)(C(=O)CO)C[C@@H]3OC1CC(N)C(O)C(C)O1` (some centres undefined), the growth (0.0025 µM) is 95.2% and the growth (2.5 µM) was 10.4%.

Take `O=C(Nc1c(Cl)cccc1Cl)Oc1cccc2cccnc12`: the growth by setting is: (10 µM) 19.5%; (100 µM) -0.346% (active).

Consider `CN(C)CCNc1ncc(F)c(-c2cnc3cc(-c4cnn(C)c4)ccn23)n1`, for which the growth is 103% (0.005 µM) and 84.5% (30 µM).

On to `C#C[C@]1(O)CCC2C3CCc4cc(O)ccc4C3CC[C@@]21C` (some centres undefined), for which, for the setting “10 µM unless noted”, the growth is 12.1%.

Turning to `CN1C(=O)CNC(=O)[C@H](NC(=O)c2nc3ccccc3cc2O)CSSC[C@H]1C(=O)NCCc1nc2ccccc2cc1O`, the growth (10 µM unless noted) is 16%.

`CCCCNc1cc(C(=O)O)cc(S(N)(=O)=O)c1Oc1ccccc1`: the growth (10 µM unless noted) was 94.1%.

Consider `Cc1cc2c(C#N)n3c(c2cc1C)C(=O)C(c1ccccc1)Oc1ccccc1-3` (centres undefined), for which, for the setting “10 µM unless noted”, the growth is 50%.

On to `CCc1ccccc1-n1c(N)c(C#N)c(-c2ccc(OC)c(OC)c2)c(C#N)c1=O`, for which the growth is 107% (10 µM) and 47.4% (100 µM).

Consider `O=c1c2cc(F)cc(Cl)c2sc2c(Cl)nc3ccccc3c12`, for which the growth (10 µM unless noted) was 99%.

As for `CNC(=O)c1cc(Oc2ccc(CC(=O)Nc3cc(C(C)(C)C)nn3C)cc2)ccn1`, the growth was 28.7% (1 µM), 2.05% (active) (10 µM) and 19.7% (30 µM).

As to `O=C(O)c1c(Cl)c(Cl)c(Cl)c(Cl)c1-c1c2cc(I)c(=O)c(I)c-2oc2c(I)c(O)c(I)cc12`, the growth (10 µM) was 115% and 111% and 77.5%; the growth (100 µM) was -39.6% (active).

Turning to `Cn1cc(-c2cc(N)n3nc(-c4cn(C)c5ccccc45)cc3n2)c2ccccc21`, the growth (10 µM unless noted) is 75%.

For `CC#C[C@]1(O)CC[C@H]2[C@@H]3CCC4=CC(=O)CCC4=C3[C@@H](c3ccc4c(c3)OCO4)C[C@@]21C`, the growth was 66.6% (10 µM) and -15.2% (active) (100 µM).

On to `CC(=O)/C=C/c1ccc(OCc2ccc(C(C)(C)C)cc2)cc1`, for which the growth (10 µM) was 47.7% and the growth (100 µM) is -0.894% (active).

Regarding `CC1(C)OB(c2ccc(Cn3cc(F)c(=O)[nH]c3=O)cc2)OC1(C)C`, the growth is 105% (10 µM) and 13% (50 µM).

On to `CN(C)C(=O)c1ccc(SC(=S)NCc2ccccc2)cc1`, for which the growth was 93.9% (10 µM) and -27.4% (active) (100 µM).

For `CC(C)(C)c1cc(NC(=O)Cc2ccc(-c3cnc4cc(-c5cnn(CCN6CCOCC6)c5)ccc4n3)cc2)no1`, the growth is, setting by setting: (10 µM) 22.2%; (30 µM) -1.53% (active).

Turning to `CC(=O)O[C@H]1C(=O)[C@@]2(C)[C@H]([C@H](OC(=O)c3ccccc3)[C@]3(O)C[C@H](OC(=O)[C@H](O)[C@@H](NC(=O)c4ccccc4)c4ccccc4)C(C)=C1C3(C)C)[C@]1(OC(C)=O)CO[C@@H]1C[C@@H]2O`, the growth was -25.5% (active) (2.5 µM), -21.9% (active) (5 µM) and -19.1% (active) (10 µM).

Take `Cc1[nH]c(-c2nc3ccccc3[nH]2)c(C)c1C(=O)NC(C)C1CCCCC1` (centres undefined): the growth (10 µM) is 59.8% and the growth (100 µM) is -87.1% (active).

As to `COc1ccc(Cl)cc1C(=O)NCCc1ccc(S(=O)(=O)NC(=O)NC2CCCCC2)cc1`, the growth reads like this: (10 µM) 103% and 118%; (100 µM) 63.2%.

Regarding `O=C(O)c1sccc1O`, the growth (10 µM) was 76.3% and the growth (100 µM) is 10.8%.

For `O=C(Nc1cccc(C(=O)N2CCc3ccc(Cl)cc32)c1)c1ccco1`, the growth (10 µM unless noted) was -0.651% (active).

Consider `CCCCCCCCCCCCCCCc1ccc(Cl)c(O)c1Cl` (tested in a mixture with another compound), for which the growth (0.25 µM) is 8.94% (active) and the growth (10 µM) was 103%.

Regarding `c1cnc2c(-c3nc4ccc5[nH]ncc5c4c4c3CCCC4)c[nH]c2c1`, for the setting “10 µM unless noted”, the growth was 10.9%.

These data come from PubChem BioAssay (NCI).
